# Experimental data published in PubChem BioAssay (NCI).
# The panel holds about 79,000 compounds, 15% with a hit somewhere; the sample as a whole holds those more often. Unmarked numbers belong to inactive results. Calls of active or inactive are those of the source. Cut-off read from the data, not from the text of the source: active = growth inhibition above about 70%; inactive = the rest.
# Columns and labels:
# [1] = NCI Yeast Anticancer Drug Screen. Data for the wt1 strain (AID 149);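 note: 0% = growth of vehicle-treated wt1 cultures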; conditions: S. cerevisiae wt1 strain (SPY 50644) growth inhibition, hits give high values
# Procedure, shortened: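 The wt1 strain was treated with compounds, and growth was compared with vehicle-treated cultures to give inhibition.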
# [2] = NCI Yeast Anticancer Drug Screen. Data for the rad50EPP+ strain (AID 151);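 note: 0% = growth of vehicle-treated control cultures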; conditions: S. cerevisiae rad50 mutant strain, hits give high values
# Procedure, shortened: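 One strain with a rad50 alteration (rad50EPP+) was compound-treated, its growth then compared to that of vehicle controls.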
# [3] = NCI Yeast Anticancer Drug Screen. Data for the mgt1 strain (AID 153); conditions: S. cerevisiae mgt1 mutant growth inhibition, hits give high values
# Procedure, shortened: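 After exposure of the mgt1 yeast mutant to compound, growth was measured and reported as inhibition compared with vehicle controls.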
# [4] = NCI Yeast Anticancer Drug Screen. Data for the rad50 strain (AID 155);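 note: 0% = growth of vehicle-only cultures of the same strain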; conditions: S. cerevisiae rad50 strain growth inhibition, hits give high values
# Procedure, shortened: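 Cells are treated with compound, grown, and their growth is then scored against vehicle-only cultures of the same repair-deficient yeast strain.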
# [5] = NCI Yeast Anticancer Drug Screen. Data for the mec2-1 strain (AID 157); conditions: S. cerevisiae mec2-1 strain, hits give high values
# Procedure, shortened: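 Test agents were screened against the mec2-1 yeast strain, with defined DNA repair or cell cycle alteration. Growth was scored as inhibition against vehicle-only controls.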
# [6] = NCI Yeast Anticancer Drug Screen. Data for the rad14 strain (AID 159);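 note: 0% = growth of vehicle-treated control cultures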; conditions: S. cerevisiae rad14 strain growth inhibition, hits give high values
# Procedure, shortened: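 Readout: yeast growth inhibition, referenced to vehicle-only cultures. Strain bears a defined alteration in DNA damage repair.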
# [7] = NCI Yeast Anticancer Drug Screen. Data for the sgs1 mgt1 strain (AID 161);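 note: 0% = growth of cultures given vehicle only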; conditions: S. cerevisiae sgs1 mgt1 strain, hits give high values
# Procedure, shortened: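 Read-out: growth inhibition vs vehicle controls. Cells: mutant yeast strain deficient in DNA damage repair.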
# [8] = NCI Yeast Anticancer Drug Screen. Data for the CLN2oe strain (AID 163);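 note: 0% = growth of vehicle-only control cultures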; conditions: S. cerevisiae CLN2oe strain, hits give high values
# Procedure, shortened: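 Here, growth inhibition in a cell-cycle-altered yeast strain after compound exposure was quantified against vehicle control growth.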
# [9] = NCI Yeast Anticancer Drug Screen. Data for the cln2 rad14 strain (AID 165);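 note: 0% = growth equal to vehicle treated cultures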; conditions: S. cerevisiae cln2 rad14 strain, hits give high values
# Procedure, shortened: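 Growth of compound-exposed yeast (cln2 rad14 genotype) measured and expressed as inhibition relative to vehicle.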
# [10] = NCI Yeast Anticancer Drug Screen. Data for the bub3 strain (AID 167); conditions: S. cerevisiae bub3 mutant strain, hits give high values
# Procedure, shortened: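 Part of a panel of yeast mutants defective in DNA damage repair or cell cycle regulation. Each strain is grown with compound, and inhibition is calculated relative to solvent-treated cultures.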
# [11] = NCI Yeast Anticancer Drug Screen. Data for the wt2 strain (AID 169);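 note: 0% = growth of vehicle-treated yeast cultures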; conditions: S. cerevisiae wt2 strain growth inhibition, hits give high values
# Procedure, shortened: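 Genetically defined yeast strains from a DNA-repair/cell-cycle panel were used. Compound-exposed yeast growth was measured, and the inhibition was calculated relative to vehicle treatment.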
# [12] = NCI Yeast Anticancer Drug Screen. Data for the mlh1 strain (AID 171);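 note: 0% = growth of vehicle-treated control cultures of the same strain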; conditions: S. cerevisiae mlh1 strain growth inhibition, hits give high values
# Procedure, shortened: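 Here the genetically defined yeast mutant is grown with each compound, and the extent to which its growth falls below that of vehicle-exposed cells is reported.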
# [13] = NCI Yeast Anticancer Drug Screen. Data for the sgs1 strain (AID 173);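 note: 0% = growth of vehicle-only control cultures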; conditions: S. cerevisiae sgs1 mutant, hits give high values
# Procedure, shortened: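 Relative growth inhibition, referenced to vehicle, was determined in a yeast strain with a defined alteration affecting DNA damage repair or cell cycle control after compound exposure.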
# [14] = NCI Yeast Anticancer Drug Screen. Data for the mlh1 rad18 strain (AID 175); conditions: S. cerevisiae mlh1 rad18 strain growth inhibition, hits give high values
# Procedure, shortened: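 In this whole-cell yeast screen, a strain with altered DNA damage repair is challenged with compound, and its growth is measured against matched vehicle-treated controls.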
# [15] = NCI Yeast Anticancer Drug Screen. Data for the rad18 strain (AID 177); conditions: S. cerevisiae rad18 mutant growth inhibition, hits give high values
# Procedure, shortened: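 Screen uses a yeast strain with a defined lesion in DNA damage repair; compound effect is read as loss of growth compared to untreated vehicle cultures.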
# [16] = at 5.0 µM (retest, dose inferred, filed as 0.5)
# [17] = at 50.0 µM (retest, dose inferred, filed as 5.0)
smiles,measurement,setting,value
Cc1cc(N(CCOS(C)(=O)=O)CCOS(C)(=O)=O)ccc1C=O,growth inhibition,[1]; at 1.2 µM,27%
same,growth inhibition,[1]; at 3.7 µM,28%
same,growth inhibition,[1]; at 11.0 µM,32%
same,growth inhibition,[1]; at 33.0 µM,37%
same,growth inhibition,[1]; at 100.0 µM,31%
same,growth inhibition,[2]; at 1.2 µM,15%
same,growth inhibition,[2]; at 3.7 µM,45%
same,growth inhibition,[2]; at 11.0 µM,34%
same,growth inhibition,[2]; at 33.0 µM,30%
same,growth inhibition,[2]; at 100.0 µM,15%
same,growth inhibition,[3]; at 1.2 µM,14%
same,growth inhibition,[3]; at 3.7 µM,26%
same,growth inhibition,[3]; at 11.0 µM,34%
same,growth inhibition,[3]; at 33.0 µM,41%
same,growth inhibition,[3]; at 100.0 µM,44%
same,growth inhibition,[4]; at 1.2 µM,4%
same,growth inhibition,[4]; at 3.7 µM,16%
same,growth inhibition,[4]; [16],29%
same,growth inhibition,[4]; at 11.0 µM,26%
same,growth inhibition,[4]; at 33.0 µM,43%
same,growth inhibition,[4]; [17],57%
same,growth inhibition,[4]; at 50.0 µM,50%
same,growth inhibition,[4]; at 100.0 µM,66%
same,growth inhibition,[5]; at 1.2 µM,6%
same,growth inhibition,[5]; at 3.7 µM,23%
same,growth inhibition,[5]; [16],24%
same,growth inhibition,[5]; at 11.0 µM,24%
same,growth inhibition,[5]; at 33.0 µM,41%
same,growth inhibition,[5]; [17],57%
same,growth inhibition,[5]; at 50.0 µM,54.8%
same,growth inhibition,[5]; at 100.0 µM,68%
same,growth inhibition,[6]; at 1.2 µM,20%
same,growth inhibition,[6]; at 3.7 µM,36%
same,growth inhibition,[6]; at 11.0 µM,50%
same,growth inhibition,[6]; at 33.0 µM,64%
same,growth inhibition,[6]; at 100.0 µM,83% (active)
same,growth inhibition,[7]; [16],13%
same,growth inhibition,[7]; [17],38%
same,growth inhibition,[7]; at 50.0 µM,12.8%
same,growth inhibition,[8]; at 1.2 µM,2%
same,growth inhibition,[8]; at 3.7 µM,9%
same,growth inhibition,[8]; at 11.0 µM,10%
same,growth inhibition,[8]; at 33.0 µM,36%
same,growth inhibition,[8]; at 100.0 µM,34%
same,growth inhibition,[9]; [16],34%
same,growth inhibition,[9]; [17],45%
same,growth inhibition,[9]; at 50.0 µM,36.9%
same,growth inhibition,[10]; at 1.2 µM,16%
same,growth inhibition,[10]; at 3.7 µM,17%
same,growth inhibition,[10]; [16],-3%
same,growth inhibition,[10]; at 11.0 µM,4%
same,growth inhibition,[10]; at 33.0 µM,18%
same,growth inhibition,[10]; [17],13%
same,growth inhibition,[10]; at 50.0 µM,4.7%
same,growth inhibition,[10]; at 100.0 µM,34%
same,growth inhibition,[11]; at 1.2 µM,-45%
same,growth inhibition,[11]; at 3.7 µM,-46%
same,growth inhibition,[11]; at 11.0 µM,-43%
same,growth inhibition,[11]; at 33.0 µM,1%
same,growth inhibition,[11]; at 100.0 µM,33%
same,growth inhibition,[12]; at 1.2 µM,14%
same,growth inhibition,[12]; at 3.7 µM,28%
same,growth inhibition,[12]; at 11.0 µM,24%
same,growth inhibition,[12]; at 33.0 µM,52%
same,growth inhibition,[12]; at 100.0 µM,60%
same,growth inhibition,[13]; at 1.2 µM,19%
same,growth inhibition,[13]; at 3.7 µM,22%
same,growth inhibition,[13]; at 11.0 µM,39%
same,growth inhibition,[13]; at 33.0 µM,51%
same,growth inhibition,[13]; at 100.0 µM,58%
same,growth inhibition,[14]; [16],56%
same,growth inhibition,[14]; [17],88% (active)
same,growth inhibition,[14]; at 50.0 µM,82.5% (active)
same,growth inhibition,[15]; at 1.2 µM,29%
same,growth inhibition,[15]; at 3.7 µM,50%
same,growth inhibition,[15]; at 11.0 µM,70% (active)
same,growth inhibition,[15]; at 33.0 µM,86% (active)
same,growth inhibition,[15]; at 100.0 µM,89% (active)
[O-]c1c2cc(-[n+]3c(-c4ccccc4)cc(-c4ccccc4)cc3-c3ccccc3)cc1COCCOCCOCCOCCOC2,growth inhibition,[1]; at 1.2 µM,3%
same,growth inhibition,[1]; at 3.7 µM,-6%
same,growth inhibition,[1]; at 11.0 µM,-6%
same,growth inhibition,[1]; at 33.0 µM,-7%
same,growth inhibition,[1]; at 100.0 µM,35%
same,growth inhibition,[2]; at 1.2 µM,-1%
same,growth inhibition,[2]; at 3.7 µM,0%
same,growth inhibition,[2]; at 11.0 µM,5%
same,growth inhibition,[2]; at 33.0 µM,31%
same,growth inhibition,[2]; at 100.0 µM,66%
same,growth inhibition,[3]; at 1.2 µM,-7%
same,growth inhibition,[3]; at 3.7 µM,-2%
same,growth inhibition,[3]; at 11.0 µM,-13%
same,growth inhibition,[3]; at 33.0 µM,10%
same,growth inhibition,[3]; at 100.0 µM,82% (active)
same,growth inhibition,[4]; at 1.2 µM,1%
same,growth inhibition,[4]; at 3.7 µM,-2%
same,growth inhibition,[4]; [16],-5%
same,growth inhibition,[4]; at 11.0 µM,0%
same,growth inhibition,[4]; at 33.0 µM,17%
same,growth inhibition,[4]; [17],35%
same,growth inhibition,[4]; at 50.0 µM,59.1%
same,growth inhibition,[4]; at 100.0 µM,80% (active)
same,growth inhibition,[5]; at 1.2 µM,-5%
same,growth inhibition,[5]; at 3.7 µM,-4%
same,growth inhibition,[5]; [16],-7%
same,growth inhibition,[5]; at 11.0 µM,-2%
same,growth inhibition,[5]; at 33.0 µM,4%
same,growth inhibition,[5]; [17],31%
same,growth inhibition,[5]; at 50.0 µM,33%
same,growth inhibition,[5]; at 100.0 µM,77% (active)
same,growth inhibition,[6]; at 1.2 µM,1%
same,growth inhibition,[6]; at 3.7 µM,1%
same,growth inhibition,[6]; at 11.0 µM,1%
same,growth inhibition,[6]; at 33.0 µM,9%
same,growth inhibition,[6]; at 100.0 µM,81% (active)
same,growth inhibition,[7]; [16],-11%
same,growth inhibition,[7]; [17],20%
same,growth inhibition,[7]; at 50.0 µM,31.6%
same,growth inhibition,[8]; at 1.2 µM,-6%
same,growth inhibition,[8]; at 3.7 µM,1%
same,growth inhibition,[8]; at 11.0 µM,-3%
same,growth inhibition,[8]; at 33.0 µM,-6%
same,growth inhibition,[8]; at 100.0 µM,77% (active)
same,growth inhibition,[9]; [16],-31%
same,growth inhibition,[9]; [17],12%
same,growth inhibition,[9]; at 50.0 µM,17.1%
same,growth inhibition,[10]; at 1.2 µM,-4%
same,growth inhibition,[10]; at 3.7 µM,-6%
same,growth inhibition,[10]; [16],-19%
same,growth inhibition,[10]; at 11.0 µM,-4%
same,growth inhibition,[10]; at 33.0 µM,-8%
same,growth inhibition,[10]; [17],10%
same,growth inhibition,[10]; at 50.0 µM,21.7%
same,growth inhibition,[10]; at 100.0 µM,30%
same,growth inhibition,[11]; at 1.2 µM,-2%
same,growth inhibition,[11]; at 3.7 µM,-3%
same,growth inhibition,[11]; at 11.0 µM,-2%
same,growth inhibition,[11]; at 33.0 µM,18%
same,growth inhibition,[11]; at 100.0 µM,82% (active)
same,growth inhibition,[12]; at 1.2 µM,-1%
same,growth inhibition,[12]; at 3.7 µM,-1%
same,growth inhibition,[12]; at 11.0 µM,-2%
same,growth inhibition,[12]; at 33.0 µM,12%
same,growth inhibition,[12]; at 100.0 µM,87% (active)
same,growth inhibition,[13]; at 1.2 µM,-4%
same,growth inhibition,[13]; at 3.7 µM,-2%
same,growth inhibition,[13]; at 11.0 µM,-1%
same,growth inhibition,[13]; at 33.0 µM,18%
same,growth inhibition,[13]; at 100.0 µM,71% (active)
same,growth inhibition,[14]; [16],0%
same,growth inhibition,[14]; [17],70% (active)
same,growth inhibition,[14]; at 50.0 µM,72.2% (active)
same,growth inhibition,[15]; at 1.2 µM,-1%
same,growth inhibition,[15]; at 3.7 µM,-3%
same,growth inhibition,[15]; at 11.0 µM,-3%
same,growth inhibition,[15]; at 33.0 µM,6%
same,growth inhibition,[15]; at 100.0 µM,74% (active)
